Assay results from PubChem BioAssay AID1259343 (VanderVen Lab, College of Veterinary Medicine, Cornell …, 2017).
In all, about 6,200 compounds went through this assay and about 2,900 (47%) were called active. So high a share suggests a set chosen from earlier hits. The list shows a part of the results. Unmarked numbers belong to inactive results. No stated cut-off is given here; in the data, active means inhibition above about 50%; inactive means the rest.

Assay: Mycobacterium tuberculosis growth inhibition, primary screen (AID 1259343)
Details: inhibition: at 10 µM, stronger effect = higher value; outcome: 10 uM

Structure (SMILES)	inhibition
O=C(NCc1ccccc1F)C(C1CCCC1)N1CCN(C(=O)c2ccc(C(F)(F)F)cc2)CC1 (centres undefined)	-35.5%
Nc1ccc2oc(=O)ccc2c1	77.1% (active)
O=C(C1=C(O)C(=O)N(c2ncccn2)C1c1ccc(Cl)c(Cl)c1)c1ccco1 (centres undefined)	-2.77%
COCCN=c1scc(-c2ccc(OC(F)F)cc2)n1N=Cc1ccc(OC)cc1	63.2% (active)
Clc1ccc(-c2cnnc(N3CCC(c4ccncc4)CC3)n2)cc1	21.9%
C=CCN(C)C(=O)c1coc(COc2ccc3ccc(OC)cc3c2)n1	65.1% (active)
CCC(=O)O[C@H]1CCC2C3CCc4cc(O)ccc4C3CC[C@@]21C (some centres undefined)	46.7%
Cc1ccc(NC(=O)c2cc(C)n(C3CC3)c2C)c(C)c1	12.4%
CCN=c1scc(-c2ccc(C)c(C)c2)n1N=Cc1cccnc1	-8.38%
N#CC(=Cc1ccc([N+](=O)[O-])o1)c1nc(C2CC2)cs1	-16.5%
O=C(c1ccno1)N1CCC(Cc2ccc(F)cc2)CC1	56.4% (active)
Cc1ccc(OCC2CCCN(Cc3ccc(C#CCO)s3)C2)cc1 (centres undefined)	82.9% (active)
CCCCS(=O)(=O)NCCOc1ccc(C)cc1	75% (active)
CC(C)COc1ccc(NC(=O)C2CC2c2cnn(C)c2)cc1Cl (centres undefined)	-6.2%
O=S(=O)(CCSc1ccccn1)c1nc2ccccc2s1	101% (active)
Cc1cccc(C(=O)NC(=NCCN2CCCC2)OCC(C)C)c1	5.15%
O=C(CC1C=CCC1)Nc1nc2c(Cl)c(Cl)ccc2s1 (centres undefined)	48.5%
Cc1cc2cc(NC(=O)c3ccc(CN4CC[C@H](O)C4)cc3)ccc2o1	91.8% (active)
Cc1cc(C)n2nc(SCC(=O)Nc3ccc(C(C)C)cc3)nc2n1	84.4% (active)
N#CC(C(=O)C1COc2ccccc2O1)c1nc2ccccc2s1 (centres undefined)	19%
COc1cccc(OCCN2CCN(c3ncnc4sc5c(c34)CCCC5)CC2)c1	36.6%
COc1cccc2c1C(=O)c1c(O)c3c(c(O)c1C2=O)C[C@@](O)(C(C)=O)C[C@@H]3O[C@H]1C[C@H](N)[C@H](O)[C@H](C)O1	38.2%
CC1OC(=O)[C@@H](C(C)C)NC(=O)C(C(C)C)OC(=O)[C@H](C(C)C)NC(=O)C(C)OC(=O)[C@@H](C(C)C)NC(=O)C(C(C)C)OC(=O)[C@H](C(C)C)NC(=O)C(C)OC(=O)[C@@H](C(C)C)NC(=O)C(C(C)C)OC(=O)[C@H](C(C)C)NC1=O (some centres undefined)	101% (active)
CC(SC(=S)N1CCCC1)c1nc(C2CC2)no1 (centres undefined)	-46.6%
CCc1ccc(-c2ccc(=O)n(Cc3ccccc3C)n2)cc1	14.8%

Structure (SMILES)	inhibition
COc1ccccc1OCc1coc(-c2ccc(C)cc2C)n1	40.9%
OC(C#Cc1ccccc1)c1ncc(-c2ccccc2)[nH]1 (centres undefined)	20.7%
COc1cccc(C(=O)NC(C)C23CC4CC(CC(C4)C2)C3)c1 (centres undefined)	62.8% (active)
NCC(=O)Nc1ccc(-n2nc(C(F)(F)F)cc2-c2ccc3c(ccc4ccccc43)c2)cc1	73.5% (active)
Clc1ccc(-c2csc3ncnc(Sc4nnnn4C4CC4)c23)cc1	-14.2%
Cc1cc(C(F)(F)F)c2c(n1)sc1c(O)cc(=O)[nH]c12	27.2%
Cc1cc(=O)[nH]c(-n2nc(C)cc2NC(=O)C2CCCC2)n1	98.1% (active)
COCC(C)NC(=O)C12CCC(C)(C(=O)O1)C2(C)C (centres undefined)	100% (active)
COC(=O)c1ccc(C=CC(=O)c2ccc(OC)cc2)cc1	47.6%
CC(C)N1C(=O)c2ccccc2NS1(=O)=O	72.9% (active)
O=C(Nc1cccc(Cl)c1Cl)C1COc2ccccc2O1 (centres undefined)	-20.1%
Fc1ccccc1CCNc1ncnc2ccc(Cl)cc12	60.7% (active)
CSCCCNC(=O)c1ccc(-c2ccc(F)cc2)s1	2.44%
CC(NCCC(c1ccccc1)c1ccccc1)c1ccccc1 (centres undefined)	58.2% (active)
O=c1[nH]nc(SCc2cc(Cl)ccc2Cl)c(=O)[nH]1	54.7% (active)
OCC1(CCc2ccccc2)CCCN(Cc2cc3ccccc3o2)C1 (centres undefined)	23.5%
COC(=O)c1ccccc1NCc1cc(=O)oc2cc(O)c(O)cc12	75.9% (active)
c1ccc2c(c1)C(=NC1CCCCC1)NC2=NC1CCCCC1	62.3% (active)
Cc1ccc(OCc2cn(-c3ccc(Cl)cc3)nn2)cn1	24.1%
CCc1ccc(CNC(=O)c2cncc(Br)c2)s1	83.2% (active)
Cc1ccc(Cn2ncc3c(Nc4ccc(C)cc4)ncnc32)cc1	35.1%
Cc1c(C(=O)NCc2ccco2)c(C2CC2)nn1-c1ccc(Cl)c(Cl)c1	91% (active)
c1csc(-c2noc(CN3CCCN(c4nc5ccccc5s4)CC3)n2)c1	91.6% (active)
Cc1cc(OCC2CN(C(=O)COc3ccccc3C)CCO2)ccc1Cl (centres undefined)	50.9% (active)
Cc1cc(S(=O)(=O)Nc2cccc(Br)c2)ccc1Br	39.6%

Structure (SMILES)	inhibition
Cc1ccc(C)n1-n1c(C)nc2scc(-c3cccs3)c2c1=O	27.9%
FC(F)(F)c1cccc(OCCCCn2cnc3ccccc32)c1	76.6% (active)
O=C1CCCC(=NNC(=S)NC2CCCCC2)C1	55.2% (active)
Cc1ccc(CCC2CCN(C(=O)Nc3cccnc3)CC2)cc1	90.4% (active)
O=S(=O)(Nc1cccc(Br)c1)c1ccc(Cl)s1	84.1% (active)
NC(=O)CC1CCN(Cc2noc(Cc3ccc(Br)cc3)n2)CC1	24.6%
CCc1c(C)nc(-n2nc(C)cc2NC(=O)c2cc(OC)cc(OC)c2)[nH]c1=O	101% (active)
CNc1nnc(SCc2cccc(Cl)c2)s1	23.8%
COC(=O)C(C)Sc1nc2sc3c(c2c(=O)n1Cc1ccccc1)CCC3 (centres undefined)	83.9% (active)
Cc1sc2ncnc(N(C)Cc3nc(C4CC4)no3)c2c1C	-15.9%
Nc1nc(-c2ccc(Oc3ccccc3)cc2)cs1	17.5%
CCOC(=O)NN=C(C)c1ccc(Cl)s1	19.5%
Fc1ccc(SCCc2ccncc2)cc1	57.7% (active)
FC(F)(F)c1ccnc(NCC2COc3ccccc3O2)n1 (centres undefined)	96.6% (active)
CCCC[P+](CCCC)(CCCC)Cc1ccc(NC(=O)[C@@H](Cc2ccc3ccccc3c2)NC(=NC2CCCCC2)NC2CCCCC2)cc1	95.8% (active)
CC1CC1c1ccc(/C=C2/SC(N)=NC2=O)o1 (centres undefined)	5.99%
CCS(=O)(=O)N1CCC(C(=O)Nc2nc(-c3ccc(Br)cc3)cs2)CC1	33.8%
CCN(C(=O)c1cccc(Br)c1C)c1ccccc1	-6.9%
O=C(CCl)N1CCSC1c1ccccc1F (centres undefined)	99.6% (active)
O=S(=O)(/C=C/c1ccc(Cl)cc1)Oc1ccc(F)c(F)c1	92.7% (active)
O=C(Oc1ccc2oc(=O)sc2c1)C1CCCCC1	75.1% (active)
COc1ccc(CC(=O)Nc2cc(C)nn2-c2nc(C)cc(=O)[nH]2)cc1OC	99% (active)
CCn1cnnc1CN(C)c1ccc(-c2nc(-c3ccccc3F)no2)cn1	7.76%
N#Cc1cccc(CN2CCN3C(C(=O)NCCCc4ccccc4)=COC3=NC2=O)c1	89.4% (active)
CC(c1nc(-c2cccs2)no1)N1CCC(c2ccccc2)CC1 (centres undefined)	-41.5%

Structure (SMILES)	inhibition
Cc1cc(C)nc(Oc2ccc(Br)cc2Br)n1	75.3% (active)
CN(C)c1cccc(-c2nc3cc(N)ccc3o2)c1	30.8%
CC(C)c1nc(CNc2nccc(CCC(F)(F)F)n2)cs1	94.8% (active)
CC(C)c1ccc(-n2[nH]nnc2=S)cc1	70.6% (active)
Cc1ccc(S(=O)(=O)NC(c2cccs2)C2CC2)cc1C (centres undefined)	37.1%
CC(NC(=O)COc1ccc2cc(Br)ccc2c1)c1ccc(F)cc1 (centres undefined)	-32.3%
O=S(=O)(Nc1cc(F)ccc1F)c1cccc(Br)c1	103% (active)
CNc1nc2cnc(Nc3ccc(Oc4ccccc4)cc3)cc2n1CCOC	69.3% (active)
Cc1oc(=O)oc1CN1CCN(c2cc3c(cc2F)c(=O)c(C(=O)O)c2n3C(C)S2)CC1 (centres undefined)	96.9% (active)
Cc1ccc(-c2n[nH]c(=S)c3ccccc23)cc1	32.5%
CC(C)(Cc1c[nH]c2ccc(Cl)cc12)NCCOc1ccccc1OCC1CC1	46.8%
CCOC(=O)C(CC)Sc1nnc(NC(=O)c2ccc(Br)cc2)s1 (centres undefined)	91.5% (active)
O=C(NCc1ccccc1)c1c(O)nc2sccn2c1=O	63.3% (active)
O=S(=O)(NN=C1c2ccccc2-c2ccccc21)c1ccccc1	-15.8%
O=C1NC(=S)SC1=Cc1c(F)cccc1Cl	83.6% (active)
c1ccc(-c2noc(N3CCCCC3)c2CNCc2ccc3c(c2)OCO3)cc1	83.5% (active)
COc1ccccc1CC(=O)NC1CCSc2ccccc21 (centres undefined)	-22.7%
CCc1c(C)nc(-n2nc(C)cc2NC(=O)Cc2cccc3ccccc23)[nH]c1=O	98.5% (active)
CC(C)c1ccc(-c2nnc(N)s2)cc1	72.1% (active)
Cc1ccc(NC(=O)c2cnc3cc(C(=O)N(C)C)n(C)c3c2)cc1Cl	84.7% (active)
O=C1CCCCC1Sc1nnc(Nc2ccccc2)s1 (centres undefined)	6.48%
CCCSc1nsc(SCCC)c1C#N	97.4% (active)
CCCCCc1ccc(NC(=O)CCN2CCSC2=O)cc1	99% (active)
COc1cc(/C=C/C(=O)Nc2cc(C)nn2-c2nc3c(c(=O)[nH]2)CCC3)cc(OC)c1OC	2.27%
